Results published in PubChem BioAssay (Tox21).
Results filed as inconclusive are left out. Calls of active or inactive are those of the source. Unless noted, the call rests on the fitted dose curve; in most records, active means well fitted curve in the direction sought with a large enough effect in the repeat runs; inconclusive means weak or mixed curves; inactive means no such curve, though single readings can be large; an effect the other way counts as inactive or inconclusive.

target: Aryl hydrocarbon receptor (Homo sapiens) (UniProt P35869); assay: qHTS assay to identify small molecule that activate the aryl hydrocarbon receptor (AhR) signaling pathway (AID 743085); details: HepG2 AhR-luc (HG2L7.5c1), luciferase, 24 h; series mostly up to 70.3 µM; activation: at the top concentration;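 further: HG2L7.5c1 human HepG2 liver cells with stably integrated DRE-driven firefly reporter; nearly all actives have a fitted effect of over 15% in size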
How it was run: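 Luminescence (ONE-Glo) from a dioxin-responsive-element luciferase reporter in HG2L7.5c1 HepG2 cells after 24 hr compound exposure at 37C; viability measured by CellTiter-Fluor fluorescence beforehand.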
On the % scale 0 is the no-effect control and ±100 the full control effect.

Chain of Aryl hydrocarbon receptor (Homo sapiens) (P35869 whole entry, looked up): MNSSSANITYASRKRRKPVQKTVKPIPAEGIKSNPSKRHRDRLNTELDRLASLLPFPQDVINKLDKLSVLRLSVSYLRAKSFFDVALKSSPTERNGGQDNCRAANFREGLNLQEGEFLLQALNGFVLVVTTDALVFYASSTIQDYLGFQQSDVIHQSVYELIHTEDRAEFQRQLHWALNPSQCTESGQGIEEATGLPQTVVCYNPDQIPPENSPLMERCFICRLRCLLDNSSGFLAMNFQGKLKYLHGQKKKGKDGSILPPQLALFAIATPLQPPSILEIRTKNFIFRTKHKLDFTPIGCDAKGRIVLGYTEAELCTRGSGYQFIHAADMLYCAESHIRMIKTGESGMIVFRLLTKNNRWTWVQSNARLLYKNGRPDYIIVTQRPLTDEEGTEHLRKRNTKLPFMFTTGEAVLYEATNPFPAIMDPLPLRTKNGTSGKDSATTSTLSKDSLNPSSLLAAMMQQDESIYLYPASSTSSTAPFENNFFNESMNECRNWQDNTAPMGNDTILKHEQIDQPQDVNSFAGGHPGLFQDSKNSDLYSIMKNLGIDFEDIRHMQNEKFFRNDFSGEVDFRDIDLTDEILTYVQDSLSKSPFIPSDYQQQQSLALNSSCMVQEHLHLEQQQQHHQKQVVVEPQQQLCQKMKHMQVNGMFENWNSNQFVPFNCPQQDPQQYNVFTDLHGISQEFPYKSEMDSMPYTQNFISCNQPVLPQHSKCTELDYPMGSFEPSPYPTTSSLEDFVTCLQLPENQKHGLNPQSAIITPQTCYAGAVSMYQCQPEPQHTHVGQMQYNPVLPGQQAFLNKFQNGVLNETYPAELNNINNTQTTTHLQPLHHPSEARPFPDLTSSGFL

SMILES | activation
Cc1ccc(OC(=O)CC(C)C)cc1 | 0.162% (inactive)
CCO/C=C1\N=C(c2ccccc2)OC1=O | 10.8% (inactive)
CCCCCCCCCCCCCCCCN(C)C | -0.709% [at 8.47 µM] (inactive)
CC[C@@]1(c2ccccc2)NC(=O)N(C)C1=O | -0.456% (inactive)
O=C(O)P(=O)(O)O | -0.0508% (inactive)
CC1(C)S[C@@H]2[C@H](NC(=O)Cc3ccccc3)C(=O)N2[C@H]1C(=O)O (tested in a mixture with another compound) | 6.79% (inactive)
CC(CC(=O)Cl)CC(C)(C)C (stereo unspecified) | -0.452% [at 95 µM] (inactive)
Cc1ccc(S(=O)(=O)NC(=O)NN2CC3CCCC3C2)cc1 (stereo unspecified) | 2.36% [at 32.5 µM] (inactive)
Cc1ccc2cccnc2c1 | -0.374% (inactive)
CCCC(=O)CC | -0.033% [at 95 µM] (inactive)
CN(C)CCCN(C)C | -0.58% [at 8.47 µM] (inactive)
O=Cc1ccc(C(=O)O)cc1 | -2.2% [at 95 µM] (inactive)
c1cc2ccc3ccc4ccc5cccc6c(c1)c2c3c4c56 | 0.485% [at 3.79 µM] (inactive)
CC1(C)C(=O)C(C)(C)C1=O | -0.732% (inactive)
C=C(C)C(=O)OCCCC | 1.72% [at 95 µM] (inactive)
CCCCN1C(=O)c2ccccc2C1=O | 3.32% [at 95 µM] (inactive)
C[C@@H]1CC[C@@]2(OC1)O[C@H]1C[C@H]3[C@@H]4CC[C@H]5C[C@@H](O)CC[C@]5(C)[C@H]4CC(=O)[C@]3(C)[C@H]1[C@@H]2C | 0.0151% [at 32.5 µM] (inactive)
CCOCCOCCOC(C)=O | -1.51% [at 95 µM] (inactive)
CC(O)CCCCn1c(=O)c2c(ncn2C)n(C)c1=O (stereo unspecified) | -0.892% (inactive)

SMILES | activation
CCOC(=O)CC | -0.629% (inactive)
c1coc(Cn2cccc2)c1 | -1.26% (inactive)
C=COCCCCO | 1.79% (inactive)
CC/C=C\CCCCCCCCCCOC(C)=O | -0.458% (inactive)
CCCCCCCCS(=O)(=O)O | -2.17% [at 95 µM] (inactive)
CN1C(CCl)Nc2cc(Cl)c(S(N)(=O)=O)cc2S1(=O)=O (stereo unspecified) | -1.04% (inactive)
CC(=O)SCC(CC(=O)c1ccc(C)cc1)C(=O)O (stereo unspecified) | -2.58% (inactive)
CN(C)c1ccncc1 | -0.41% (inactive)
O=S(=O)(O)CC(O)CCl (stereo unspecified) | -0.517% (inactive)
N[C@H]1C(O)O[C@H](CO)[C@@H](O)[C@@H]1O (stereo partly specified) | -0.701% (inactive)
C=CCN1CCc2nc(N)sc2CC1 | 4.79% (inactive)
Cc1ccc(O)c([N+](=O)[O-])c1 | 6.3% [at 95 µM] (inactive)
OCCC(F)(F)C(F)(F)C(F)(F)C(F)(F)C(F)(F)C(F)(F)F | 0.329% (inactive)
CN(C)c1cc(NC(=O)CNC(C)(C)C)c(O)c2c1C[C@H]1C[C@H]3[C@H](N(C)C)C(=O)C(C(N)=O)=C(O)[C@@]3(O)C(=O)C1=C2O | -3.89% (inactive)
CNCCc1ccccn1 | -1.05% [at 32.5 µM] (inactive)
Cc1ccccc1OCC(=O)O | 2.84% (inactive)
CCOc1ccccc1OCCN[C@H](C)Cc1ccc(OC)c(S(N)(=O)=O)c1 | 8.43% (inactive)
CCC(C)SSC(C)CC (stereo unspecified) | 3.47% (inactive)
CC1(C)CC(N)CC(C)(C)N1 | -0.437% (inactive)

tested on: not listed separately; assay: qHTS assay to identify small molecule that activate the aryl hydrocarbon receptor (AhR) signaling pathway - cell viability counter screen (AID 743086); details: HepG2-AhR-luc viability, CellTiter-Fluor, 24 h; series mostly up to 70.3 µM; viability change, negative = cytotoxic: at the top concentration;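 further: HepG2 liver cells carrying the AhR DRE luciferase reporter; nearly all actives have a fitted effect of over 45% in size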
How it was run: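 Cytotoxicity counter screen: CellTiter-Fluor signal (30 min, 37 C) in 4000 HepG2 cells/well carrying the DRE-luciferase reporter, following 24 h compound exposure at 37 C.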

SMILES | viability change, negative = cytotoxic
Cc1ccc(OC(=O)CC(C)C)cc1 | 3.13% (inactive)
CCO/C=C1\N=C(c2ccccc2)OC1=O | 2.38% (inactive)
CCCCCCCCCCCCCCCCN(C)C | -0.517% [at 8.47 µM] (inactive)
O=C(O)P(=O)(O)O | 7.76% (inactive)
Cc1ccc2cccnc2c1 | 0.972% (inactive)
c1cc2ccc3ccc4ccc5cccc6c(c1)c2c3c4c56 | 13.2% [at 3.79 µM] (inactive)
CC1(C)C(=O)C(C)(C)C1=O | 1.35% (inactive)
CCCCN1C(=O)c2ccccc2C1=O | -12.4% [at 95 µM] (inactive)
C[C@@H]1CC[C@@]2(OC1)O[C@H]1C[C@H]3[C@@H]4CC[C@H]5C[C@@H](O)CC[C@]5(C)[C@H]4CC(=O)[C@]3(C)[C@H]1[C@@H]2C | 2.37% [at 32.5 µM] (inactive)
CCOCCOCCOC(C)=O | 5.58% [at 95 µM] (inactive)
c1coc(Cn2cccc2)c1 | -2.55% (inactive)
C=COCCCCO | -8.97% (inactive)
CCCCCCCCS(=O)(=O)O | 19% [at 95 µM] (inactive)
CN(C)c1ccncc1 | 18.4% (inactive)
N[C@H]1C(O)O[C@H](CO)[C@@H](O)[C@@H]1O (stereo partly specified) | 8.64% (inactive)
CNCCc1ccccn1 | 1.74% [at 32.5 µM] (inactive)
Cc1ccccc1OCC(=O)O | -14.9% (inactive)
CCOc1ccccc1OCCN[C@H](C)Cc1ccc(OC)c(S(N)(=O)=O)c1 | -6.06% (inactive)
CCC(C)SSC(C)CC (stereo unspecified) | 3.4% (inactive)
CC1(C)CC(N)CC(C)(C)N1 | 1.76% (inactive)

target: Peroxisome proliferator-activated receptor gamma (Homo sapiens) (UniProt P37231); assay: qHTS assay to identify small molecule agonists of the peroxisome proliferator-activated receptor gamma (PPARg) signaling pathway (AID 743094; active means well fitted activation curve with a large enough effect in the signal ratio in the repeat runs, not every such curve was filed as active; the % refers to the signal ratio); details: HEK293H PPARg-UAS-bla, beta-lactamase FRET ratio, 17 h; series mostly up to 57 µM; activation: at the top concentration
How it was run: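 Agonist activity was taken from a beta-lactamase reporter (FRET substrate, 1 h at room temperature) in HEK293H cells carrying a PPARg UAS-bla construct. Compounds in DMSO were incubated 17 h at 37C after a 5 h cell pre-incubation.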

Chain of Peroxisome proliferator-activated receptor gamma (Homo sapiens) (P37231 whole entry, looked up): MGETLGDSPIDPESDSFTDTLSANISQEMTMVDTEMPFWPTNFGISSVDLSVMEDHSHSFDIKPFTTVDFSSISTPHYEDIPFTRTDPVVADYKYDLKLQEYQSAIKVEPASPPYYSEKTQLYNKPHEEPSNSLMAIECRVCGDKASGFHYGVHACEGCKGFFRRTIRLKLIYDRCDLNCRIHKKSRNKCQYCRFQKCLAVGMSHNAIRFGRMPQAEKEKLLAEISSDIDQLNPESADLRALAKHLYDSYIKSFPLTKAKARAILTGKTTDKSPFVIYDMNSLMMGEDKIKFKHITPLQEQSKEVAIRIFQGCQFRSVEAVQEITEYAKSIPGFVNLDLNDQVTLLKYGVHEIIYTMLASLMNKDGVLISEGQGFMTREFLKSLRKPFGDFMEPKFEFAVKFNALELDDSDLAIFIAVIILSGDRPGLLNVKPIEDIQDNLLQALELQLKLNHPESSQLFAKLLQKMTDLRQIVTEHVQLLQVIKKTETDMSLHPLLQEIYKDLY

SMILES | activation
CC[C@@]1(c2ccccc2)NC(=O)N(C)C1=O | 0.118% (inactive)
CC1(C)S[C@@H]2[C@H](NC(=O)Cc3ccccc3)C(=O)N2[C@H]1C(=O)O (tested in a mixture with another compound) | -1.96% (inactive)
CC(CC(=O)Cl)CC(C)(C)C (stereo unspecified) | -4.85% [at 78.9 µM] (inactive)
Cc1ccc(S(=O)(=O)NC(=O)NN2CC3CCCC3C2)cc1 (stereo unspecified) | 0.0686% [at 26.2 µM] (inactive)
CCCC(=O)CC | 0.97% [at 78.9 µM] (inactive)
CN(C)CCCN(C)C | -0.396% [at 7.08 µM] (inactive)
O=Cc1ccc(C(=O)O)cc1 | -0.264% [at 78.9 µM] (inactive)
C=C(C)C(=O)OCCCC | 2.26% [at 78.9 µM] (inactive)
CC(O)CCCCn1c(=O)c2c(ncn2C)n(C)c1=O (stereo unspecified) | 3.17% (inactive)
CCOC(=O)CC | 4.21% (inactive)
CC/C=C\CCCCCCCCCCOC(C)=O | 1.83% (inactive)
CN1C(CCl)Nc2cc(Cl)c(S(N)(=O)=O)cc2S1(=O)=O (stereo unspecified) | -5.98% (inactive)
CC(=O)SCC(CC(=O)c1ccc(C)cc1)C(=O)O (stereo unspecified) | -3.38% (inactive)
O=S(=O)(O)CC(O)CCl (stereo unspecified) | 1.39% (inactive)
C=CCN1CCc2nc(N)sc2CC1 | -1.37% (inactive)
Cc1ccc(O)c([N+](=O)[O-])c1 | -0.0405% [at 78.9 µM] (inactive)
OCCC(F)(F)C(F)(F)C(F)(F)C(F)(F)C(F)(F)C(F)(F)F | 3.44% (inactive)
CN(C)c1cc(NC(=O)CNC(C)(C)C)c(O)c2c1C[C@H]1C[C@H]3[C@H](N(C)C)C(=O)C(C(N)=O)=C(O)[C@@]3(O)C(=O)C1=C2O | -3.98% (inactive)
